Assay [1] addresses Aldehyde dehydrogenase, mitochondrial (Homo sapiens) (UniProt P05091). Kind of assay: qHTS for Inhibitors of the Aldehyde Dehydrogenase Family (ALDH2) Primary screen (AID 2061308).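 Also: plate controls were vehicle for no effect and reference inhibitor for full effect; nearly all actives have a fitted effect of over 55% in size.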 In general terms: Quantitative high-throughput screening tests each substance at several concentrations.
Assay [2] addresses Retinaldehyde dehydrogenase 3 (Homo sapiens) (UniProt P47895). The assay can be described thus: qHTS for Inhibitors of the Aldehyde Dehydrogenase Family (ALDH1A3) Primary screen (AID 2061315).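 Also: plate controls were DMSO vehicle for no effect and reference inhibitor for full effect.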
The nature of assay [3]: BET inhibitor-based combinations targeting novel dependencies in MECOM-rearranged (r) AML: OCI-AML3 cell line (AID 2202232). Also: nearly all actives have a fitted effect of over 35% in size. Also: potency is read from the fitted curve at half-maximal effect. As to conditions: Potency: OCI-AML3 viability. A digest of the protocol:
(§1)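 Viability of cells (500 per well) is scored by luminescent CellTiter-Glo at 48 hr post-dosing. Eleven-point titrations are normalized to DMSO and empty controls and reduced to AUC values.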

Assay [4] can be described thus: BET inhibitor-based combinations targeting novel dependencies in MECOM-rearranged (r) AML: MV-4-11 cell line (AID 2202233). Also: potency is read from the fitted curve at half-maximal effect; nearly all actives have a fitted effect of over 45% in size. Summed up: (§2)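 Using pin-tool transfer, drugs were added in 11 doses to cells (500/well), incubated 48 hr, and assessed with CellTiter-Glo. Z-AUC is a mean-centring transformation applied separately to each screened line.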
Assay [5] is described as follows: BET inhibitor-based combinations targeting novel dependencies in MECOM-rearranged (r) AML: HNT-34 cell line (AID 2202234). Also: nearly all actives have a fitted effect of over 35% in size. Also: potency is read from the fitted curve at half-maximal effect. Summed up:
as §2

The nature of assay [6]: BET inhibitor-based combinations targeting novel dependencies in MECOM-rearranged (r) AML: UCSD-AML1 cell line (AID 2202235). Also: nearly all actives have a fitted effect of over 40% in size. Also: potency is read from the fitted curve at half-maximal effect. A digest of the protocol: as §2
Assay [7] can be described thus: BET inhibitor-based combinations targeting novel dependencies in MECOM-rearranged (r) AML: AML-191 cell line (AID 2202236; also: nearly all actives have a fitted effect of over 35% in size; also: potency is read from the fitted curve at half-maximal effect). A digest of the protocol: as §1
Assay [8] can be described thus: BET inhibitor-based combinations targeting novel dependencies in MECOM-rearranged (r) AML: AML-194 cell line (AID 2202237; also: nearly all actives have a fitted effect of over 40% in size; also: potency is read from the fitted curve at half-maximal effect). A digest of the protocol: as §1
Assay [9] can be described thus: BET inhibitor-based combinations targeting novel dependencies in MECOM-rearranged (r) AML: SET-2 cell line (AID 2202231). Also: nearly all actives have a fitted effect of over 35% in size. Also: potency is read from the fitted curve at half-maximal effect.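 As to viability: plate controls were DMSO treated cells for no effect and wells without cells for full effect.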 As to conditions: SET-2 AML cells viability, CellTiter-Glo luminescence, 48 h; viability: hits give low values, concentration not given here. A digest of the protocol: as §1
In general terms: In ATP-based viability assays light output follows the ATP content of the culture.

Assay [10] deals with Retinaldehyde dehydrogenase 3 (Homo sapiens) (UniProt P47895). Kind of assay: qHTS for Inhibitors of the Aldehyde Dehydrogenase Family (ALDH1A3) Validation screen (AID 2061312). Also: % is scaled to controls: 0 for no effect and ±100 for the full control effect; nearly all actives have a fitted effect of over 45% in size.
Assay [11] addresses Retinal dehydrogenase 2 (Homo sapiens) (UniProt O94788). Kind of assay: qHTS for Inhibitors of the Aldehyde Dehydrogenase Family (ALDH1A2) Confirmation screens (AID 2061314). Also: potency is read from the fitted curve at half-maximal effect; nearly all actives have a fitted effect of over 65% in size.
Assay [12] has as its target Aldehyde dehydrogenase 1A1 (Homo sapiens) (UniProt P00352). The assay can be described thus: qHTS for Inhibitors of the Aldehyde Dehydrogenase Family (ALDH1A1) Confirmatory screens (AID 2061316). Also: potency is read from the fitted curve at half-maximal effect; nearly all actives have a fitted effect of over 65% in size.

Inconclusive results are not listed. Values without a mark were called inactive. Activity calls are given as the source filed them. Calls follow the shape of the dose curve; as a rule, active = well fitted curve in the direction sought with a large enough effect; inconclusive = small, poorly fitted or top-dose-only effect, or another doubt; inactive = no such curve, though single readings can be large; an effect the other way counts as inactive or inconclusive.

As to `CCS(=O)(=O)c1cccc(-c2cc(C(=O)NC3CCN(C)CC3)c(C)c3[nH]c4ncc(C)cc4c23)c1`, the Potency result in [1] and in assay [2] was “inactive” throughout. The Potency in [3] is 1.48 µM (active); in assay [4], 0.0934 µM (active); in assay [5] it was 0.235 µM (active); in assay [6], 0.934 µM (active); in assay [7] it was 3.72 µM (active); in assay [8], 2.63 µM (active).

As to `CC1(C)CCCC2(C)C(C(=O)O)=CCC12` (configuration not stated), the Potency entry in [1] and in assay [2] was “inactive” in each case.

For `C[C@H](c1ccc(F)cc1CCCC(=O)O)N(c1cc(F)ccc1F)S(=O)(=O)c1ccc(Cl)cc1`, the Potency result in assay [1], in [2], in assay [6] and in assay [8] was “inactive” in each case. Besides, the viability – broadly, a read-out of living cells in per cent, often relative to untreated cells – in assay [9] is 113%.

Consider `CCS(=O)(=O)N1CCC([C@@H](C)n2c(C)c(C(=O)NCc3c(OC)cc(C)[nH]c3=O)c3ccccc32)CC1`, for which the Potency entry in assay [1], in assay [2], in assay [5], in assay [6], in assay [7] and in [8] was “inactive” in each case. Besides, the viability in assay [9] is 115%. In [3], the Potency is 5.9 µM (active).

Consider `Nc1ccc(-c2ccc3ncc4ccc(=O)n(-c5cccc(C(F)(F)F)c5)c4c3c2)cn1`, for which the Potency entry in assay [1] and in [2] was “inactive” throughout. Moreover, the Potency in assay [9] is 0.105 µM (active); in assay [3], 0.166 µM (active); in assay [4], 0.0833 µM (active); in assay [5], 0.059 µM (active); in assay [6] it was 0.0263 µM (active); in assay [7], 0.0525 µM (active). Also, the Potency in assay [8] is 0.0417 µM (active).

On to `C[C@@H]1CC[C@H]2C(C)(C)[C@H](O)[C@H](O)C[C@]2(C)[C@@]12Cc1c(O)cc3c(c1O2)CNC3=O`, for which the Potency entry in [1] and in assay [2] was “inactive” throughout.

Regarding `CO[C@H]1C[C@@H]2CC[C@@H](C)[C@@](O)(O2)C(=O)C(=O)N2CCCC[C@H]2C(=O)O[C@H]([C@H](C)C[C@@H]2CC[C@H](n3cnnn3)[C@H](OC)C2)CC(=O)[C@H](C)/C=C(\C)[C@@H](O)[C@@H](OC)C(=O)[C@H](C)C[C@H](C)/C=C/C=C/C=C/1C`, the Potency result in assay [1] and in assay [2] was “inactive” throughout.

For `COc1ccc([C@@]2(O)c3c(ccc(CC=C(C)C)c3O)NC(=O)[C@@H]2OC)cc1`, the Potency result in assay [1] and in [2] was “inactive” in each case.

Consider `C[C@@H]1CCC/C=C/[C@H]2CC(=O)C[C@@H]2[C@@H](O)/C=C/C(=O)O1`, for which the Potency entry in assay [1] and in assay [2] was “inactive” throughout.

For the molecule `C=C1C(=O)O[C@@H]2C3=C(C)CCC[C@]3(C)CC[C@@]12O`, the Potency entry in assay [1] and in assay [2] was “inactive” throughout.

As to `COc1ccc(CNc2nc(N(CCO)CCO)nc3c2ncn3C(C)C)cc1`, the Potency entry in assay [1] and in assay [2] was “inactive” each time. The Potency in assay [9] was 8.33 µM (active); in assay [3], 8.33 µM (active); in [4], 6.61 µM (active); in [5] it was 7.42 µM (active); in assay [6], 7.42 µM (active); in assay [7] it was 3.32 µM (active).

For the molecule `CC1OC(OC2C(CO)OC(OCC3OC(OC(=O)C45CCC(C)(C)CC4C4=CCC6C7(C)CCC(OC8OC(C(=O)O)C(O)C(OC9OC(CO)C(O)C(O)C9O)C8O)C(C)(C)C7CCC6(C)C4(C)CC5)C(O)C(O)C3O)C(O)C2O)C(O)C(O)C1O` (configuration not stated), the figures for the activity change, negative = inhibition in assay [1] and in assay [2] were -0.0745% [at 11.2 µM] and -5.8% [at 11.2 µM], respectively.

Consider `CC#CC(=O)N1CCC[C@H]1c1nc(-c2ccc(C(=O)Nc3ccccn3)cc2)c2c(N)nccn12`, for which the Potency result in [1], in assay [2], in assay [3], in assay [5], in assay [6] and in assay [8] was “inactive” each time. For the same molecule, in [9], the viability was 96.5%.

For the molecule `Cc1ccc(C(=O)Nc2ccc(Oc3cc4cnn(C)c4cc3-c3cn[nH]c3)c(F)c2)c(=O)n1-c1ccc(F)cc1`, the Potency entry in assay [1] and in assay [2] was “inactive” in each case. Also, the Potency in [9] was 11.8 µM (active); in assay [3], 5.25 µM (active); in assay [4], 0.0053 µM (active); in assay [6] it was 5.25 µM (active); in assay [7], 6.61 µM (active).

Take `O=C(O)Cc1cccc(-c2cc(CCCCCCc3ccc(O[C@H]4O[C@H](CO)[C@@H](O)[C@H](O)[C@@H]4O)c(-c4cccc(CC(=O)O)c4)c3)ccc2O[C@H]2O[C@H](CO)[C@@H](O)[C@H](O)[C@@H]2O)c1`: the activity change, negative = inhibition in [1] was -4.79% [at 0.464 µM]; in assay [2], -13.7% [at 0.464 µM].

With `CS(=O)c1ccc(-c2nc(-c3ccc(F)cc3)c(-c3ccncc3)[nH]2)cc1` (configuration not stated), the Potency entry in [1], in [2], in [3], in assay [7] and in assay [8] was “inactive” in each case.

Take `COC(=O)C1=CO[C@@H](O[C@@H]2O[C@H](CO)[C@@H](O)[C@H](O)[C@H]2O)[C@@H]2C(C)CC(=O)[C@]12O` (some centres not stated): the Potency result in [1] and in assay [2] was “inactive” each time.

Take `O=C(Nc1ccc(OC(F)(F)F)cc1)c1sccc1NCc1ccnc2ccccc12`: the Potency entry in [1] and in assay [2] was “inactive” throughout. Besides, the Potency is 5.25 µM (active) in [3]; 6.61 µM (active) in assay [4]; 10.5 µM (active) in assay [5]; 5.9 µM (active) in assay [6]; 5.9 µM (active) in [8].

Take `COC(=O)c1ccnc(-c2cc(C(=O)Nc3ccc(C4(N)CC4)cc3)ccn2)c1`: the Potency entry in assay [1] and in assay [2] was “inactive” each time.

As to `N#Cc1c(C2CCNCC2)cc(-c2c(O)cccc2OCC2CC2)nc1N`, the Potency entry in assay [1] and in [2] was “inactive” each time. Besides, the Potency in assay [5] was 23.5 µM (active); in assay [6] it was 16.6 µM (active); in assay [7] it was 26.3 µM (active); in [8] it was 16.6 µM (active).

Take `N#Cc1cnc2cnc(NCc3cccnc3)cc2c1Nc1ccc(F)c(Cl)c1`: the Potency result in assay [1] and in [2] was “inactive” each time.

For `COc1ccc(Cn2ccc3ccc(C(=O)NO)cc32)cc1`, in assay [1], the Potency result was “inactive”.

Turning to `O=c1c(-c2ccc(O)cc2)coc2cc(O[C@@H]3O[C@H](CO)[C@H](O)[C@H](O)[C@H]3O)ccc12`, the Potency entry in assay [10] is “inactive”.

With `O=C(O)COCCN1CCN([C@H](c2ccccc2)c2ccc(Cl)cc2)CC1`, the Potency result in [10] is “inactive”.

`O=C(O)c1ccc(-n2cccc2/C=C2\SC(=O)N(Cc3ccc(Cl)cc3)C2=O)cc1`: the Potency in assay [11] is 17.8 µM (active); in assay [12] it was 4 µM (active).

These data come from PubChem BioAssay (NCATS).
